# Compound activity from PubChem BioAssay.
# HP1b binding inh: inhibitors of HP1-beta chromodomain binding to methylated histone tails. Potency, µM (series often up to 114 µM), usual class: inhibitors. AlphaScreen HP1-beta / biotin-H3K9me3 peptide binding. P83916. 0.56% of 390,000 active. AID 540317; also: nearly all actives have a fitted effect of over 70% in size
#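 HP1-beta protein (50 nM final) preincubated 30 min at room temperature with biotinylated H3(1-18)K9me3 peptide (50 nM) in PBS pH 7.4, 0.01% Tween-20, then compound added for 30 min. AlphaScreen streptavidin donor/nickel chelate acceptor beads (10 ug/mL final), 30 min dark, luminescence read.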
# G9a block: inhibitors of human histone lysine methyltransferase G9a; Q96KQ7; G9a H3K9 monomethylation, AlphaScreen, 2 h; Potency, µM (highest dose often 102 µM), usual class: inhibitors; 8.8% of 350,000 active; AID 504332; also: nearly all actives have a fitted effect of over 75% in size
#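 Enzyme 20 nM + cpd, 15 min RT; add b-H3K9 pep 500 nM / SAM 20 uM; 2 h RT; anti-H3K9me1 Ab 0.5 ug/mL + SA donor / anti-rabbit acceptor beads 20 ug/mL each, 10 min; AlphaScreen read.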
# Sfp inh: blocks B. subtilis Sfp PPTase activity; Q9F4F7; Biochemical Sfp PPTase activity, qHTS; Potency, µM, actives largely listed as inhibitors; 3.5% of 310,000 active; AID 1490;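 also: the enzyme is Sfp with the accession as filed and its product quenches rhodamine fluorescence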
#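 Reaction rates are the 30-min fluorescence difference (ex 525, em 598 nm) in wells containing 15 nM Sfp, 5 uM rhodamine-CoA and 12.5 uM BHQ-2-YbbR at pH 7.6 with 10 mM MgCl2.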
# TDP1 block: blocks human tyrosyl-DNA phosphodiesterase 1; Q9NUW8; recombinant TDP1, AlphaScreen DNA substrate cleavage; Potency, µM (titrated, usually from 130 µM), most hits filed as inhibitors; 0.28% of 350,000 active; AID 485290; also: nearly all actives have a fitted effect of over 40% in size
# Target sequence (Q9NUW8 whole entry, looked up): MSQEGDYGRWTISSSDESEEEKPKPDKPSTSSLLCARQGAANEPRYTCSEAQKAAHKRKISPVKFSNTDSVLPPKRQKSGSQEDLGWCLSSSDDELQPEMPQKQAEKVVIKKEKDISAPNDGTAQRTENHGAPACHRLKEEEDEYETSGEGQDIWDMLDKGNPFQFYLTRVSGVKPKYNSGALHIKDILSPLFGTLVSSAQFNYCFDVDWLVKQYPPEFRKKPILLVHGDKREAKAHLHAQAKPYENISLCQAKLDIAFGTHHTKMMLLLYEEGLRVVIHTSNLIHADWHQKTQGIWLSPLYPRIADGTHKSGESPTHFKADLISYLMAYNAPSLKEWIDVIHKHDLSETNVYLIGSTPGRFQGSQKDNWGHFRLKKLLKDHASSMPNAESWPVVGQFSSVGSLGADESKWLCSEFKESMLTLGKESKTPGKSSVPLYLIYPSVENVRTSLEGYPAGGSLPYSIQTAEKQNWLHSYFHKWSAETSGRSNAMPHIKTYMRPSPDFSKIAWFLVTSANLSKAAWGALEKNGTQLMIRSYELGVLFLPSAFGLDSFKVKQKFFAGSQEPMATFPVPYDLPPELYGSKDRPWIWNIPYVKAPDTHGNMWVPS
#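 Here, a 5' biotin and 3' phosphotyrosine-FITC DNA oligonucleotide reports Tdp1 activity: intact substrate bridges AlphaScreen beads, while cleavage leaves a 3' phosphate and drops signal. All incubations at room temperature.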
# BAZ2B block: blocks human BAZ2B | Potency, µM (series often up to 114 µM), usual class: inhibitors | Q9UIF8 | AlphaScreen BAZ2B-H3K14Ac peptide displacement | 4.4% of 360,000 active; also: nearly all actives have a fitted effect of over 60% in size
#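 Inhibition is scored as reduced AlphaScreen emission. The BAZ2B/b-H3(5-23)K14Ac complex (50 nM each) in PBS pH 7.4, 0.01% Tween-20 meets compound (up to 110 uM) for 30 min at RT before bead addition.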
# JMJD2A Tudor inh: JMJD2A Tudor domain (human) inhibition. AID 504339. 4.4% of 390,000 active. AlphaScreen JMJD2A-Tudor / H3K4me3 peptide binding. O75164. Potency, µM (series often up to 114 µM), actives largely listed as inhibitors; also: nearly all actives have a fitted effect of over 50% in size
# A number is an active result; – = inactive; ? = inconclusive; · = not tested or not shown; [ ] = dose if it differs, or a comment. In the library only some 12% were active in any assay of this set; here they are far more common. Calls follow the shape of the dose curve; as a rule, active = well fitted curve in the direction sought with a large enough effect; inconclusive = small, poorly fitted or top-dose-only effect, or another doubt; inactive = no such curve, though single readings can be large; an effect the other way counts as inactive or inconclusive.
SMILES,HP1b binding inh,G9a block,Sfp inh,TDP1 block,BAZ2B block,JMJD2A Tudor inh
O=C(Nc1ccccc1)c1cccc(=O)o1,–,–,–,–,–,–
COCC1CCN(Cc2nc(-c3ccc4c(c3)OCO4)no2)C1 (stereo not given),–,–,–,–,–,–
CCCCn1c(-c2ccccc2)cnc1SCC(=O)NCCc1ccc(OC)c(OC)c1,?,?,–,–,44.7µM,56.2µM
O=C1NC(=S)SC1=Cc1cc(Br)ccc1O,?,·,·,·,·,20µM
C=C(C)CSc1nc2sc3c(c2c(=O)n1C1CCCCC1)CCN(C)C3,–,·,–,–,?,?
O=S(=O)(c1ccc(NC(=S)NN=C2CCCCC2)cc1)N1CCOCC1,–,6.31µM,–,–,–,28.2µM
CCC(C)NCCOc1ccc(C)cc1[N+](=O)[O-] (stereo not given),?,11µM,–,·,40µM,0.79µM
Cc1cccc(OCC(=O)Nc2ccccc2N2CCCCC2)c1,–,–,–,–,–,–
Cc1ccc(Nc2nc(C)cs2)cc1,?,35µM,22µM,–,–,?
COc1cccc(OCC(O)CN2CCN(c3ccc(F)cc3)CC2)c1 (stereo not given),–,–[2.33 µM],–,·,?,–
CCC(C)N1CCNCC1 (stereo not given),–,?,–,–,–,–
CN(C)c1ccc(C(CNS(=O)(=O)c2ccccc2)N2CCc3ccccc32)cc1 (stereo not given),?,–[12.7 µM],·,–,22.4µM,12.6µM
O=C(Oc1ccc(N(C(=O)c2ccncc2)S(=O)(=O)c2ccc(Cl)cc2)cc1)c1ccncc1,–,50.1µM,–,–,–,–
Cc1nnsc1C(=O)N/N=C/c1ccc2ccccc2c1O,–,39.8µM,–,–,1.41µM,?
CCc1nc(N2CCCC(C)C2)c2oc3ccccc3c2n1 (stereo not given),–,?,45µM,–,–,20µM
CN1CCN(C(=S)NC(=O)c2ccc(Cl)cc2)CC1,?,28.2µM,35.5µM,–,56.2µM,?
O=C(CSc1ccc([N+](=O)[O-])cc1)NCC1CCCCC1,–,–,–,–,–,–
Cc1cc(N/N=C/c2ccc(Cl)cc2Cl)nc(NCc2ccccc2)n1,–,?,?,–,?,–
COc1ccc(NC(=O)N2CCC(CN3CCCC3)CC2)c(OC)c1,–,–,·,–,–,–
CCn1c(C)c(Br)c(=O)c(C(=O)OC)c1-c1ccc(Cl)cc1,–,–[12.7 µM],–,·,–,–
C/C(=N\NC(N)=S)C1=CCC2C3CC[C@H]4CC(O)CC[C@]4(C)C3CC[C@]12C (stereo not given in full),?,8.91µM,39.8µM,·,–,–
COc1ccc(OC)c(CN2CCSCC2)c1,?,11µM,–,·,?,1.8µM
COc1ccc(NC(=O)CSc2nc(-c3ccco3)cc(C(F)(F)F)n2)c(OC)c1,–,–,·,–,–,–
CCOc1ccc(C(=O)NC2CCN(S(=O)(=O)c3ccccc3)CC2)cc1,–,·,–,–,–,–
O=C(CCc1ccc(Oc2cc([N+](=O)[O-])cc([N+](=O)[O-])c2)cc1)Nc1cccc(Cl)c1,?,8.9µM,–,–,?,–
SMILES,HP1b binding inh,G9a block,Sfp inh,TDP1 block,BAZ2B block,JMJD2A Tudor inh
O=c1[nH]c2cnn(-c3ccccc3)c2c(=O)n1O,–,·,·,·,·,56.2µM
C(C#CCCCCCCCCC[n+]1ccccc1)#CCCCCCCCCC[n+]1ccccc1,–,–,50µM,–,–,–
CCC(=O)Nc1ccc(N2CCC(C)CC2)cc1,–,8.9µM,–,–,–,–
Cc1ccc(OCC(=O)Nc2ccc(OCc3cc(=O)n4ccsc4n3)cc2)cc1C,–,–,·,–,–,–
CS(=O)(=O)c1ccc2nc(NC(=O)CN3CCC(Cc4ccccc4)CC3)sc2c1,–,–[2.33 µM],–,·,–,?
COc1ccc(CN2CCNC(=O)C2CC(=O)N(C)Cc2ccon2)c(F)c1 (stereo not given),–,–,–,–,–,–
NC(N)=N/N=C/c1ccc(OCc2ccccc2)c(OCc2ccccc2)c1,?,?,56µM,–,40µM,?
